Compounds without any hit were thinned out: in the full panel of roughly 79,000, 15% have a hit. No stated cut-off is given here; in the data, active means growth inhibition above about 70%; inactive means the rest. Where a SMILES comes first, the peptide text is derived from it. [ ]: non-standard residue; d: D form. The star is where a group is joined. ξ: configuration not given here. Bz = O=C(c1ccccc1)*; Bn = c1ccc(C*)cc1; ξC = NC(CS)C(=O)O
Legend:
[1] = NCI Yeast Anticancer Drug Screen. Data for the rad50 strain (AID 155);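 further: 0% = growth of vehicle-only cultures of the same strain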; conditions: S. cerevisiae rad50 strain growth inhibition; at 50.0 µM; active compounds read high
Procedure, shortened: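 Cells are treated with compound, grown, and their growth is then scored against vehicle-only cultures of the same repair-deficient yeast strain.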

[2] = NCI Yeast Anticancer Drug Screen. Data for the mec2-1 strain (AID 157); conditions: S. cerevisiae mec2-1 strain, at 50.0 µM, active compounds read high
Procedure, shortened: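 Cells of the genetically defined mec2-1 yeast strain are incubated with test compound. Inhibition of growth is calculated against vehicle-treated controls.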

[3] = NCI Yeast Anticancer Drug Screen. Data for the sgs1 mgt1 strain (AID 161);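 further: 0% = growth of cultures given vehicle only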; conditions: S. cerevisiae sgs1 mgt1 strain, at 50.0 µM, active compounds read high
Procedure, shortened: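 Mutant yeast exposed to compound; growth scored against vehicle-only wells.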

[4] = NCI Yeast Anticancer Drug Screen. Data for the cln2 rad14 strain (AID 165);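 further: 0% = growth equal to vehicle treated cultures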; conditions: S. cerevisiae cln2 rad14 strain, at 50.0 µM, active compounds read high
Procedure, shortened: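 The screen exposed genetically defined yeast (cln2 rad14) to test compounds and scored growth inhibition relative to vehicle-treated controls.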

[5] = NCI Yeast Anticancer Drug Screen. Data for the bub3 strain (AID 167); conditions: S. cerevisiae bub3 mutant strain, at 50.0 µM, active compounds read high
Procedure, shortened: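 Part of a panel of yeast mutants defective in DNA damage repair or cell cycle regulation. Each strain is grown with compound, and inhibition is calculated relative to solvent-treated cultures.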

[6] = NCI Yeast Anticancer Drug Screen. Data for the mlh1 rad18 strain (AID 175); conditions: S. cerevisiae mlh1 rad18 strain growth inhibition; at 50.0 µM; active compounds read high
Procedure, shortened: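 Compound-treated yeast growth, normalised to vehicle controls. Strain bears defined DNA repair mutations.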

Measured: growth inhibition

CCC(CC)(C1CCC(=O)CC1)C1CCC(=O)CC1
inactive: [1] 45.9% | [2] -3.55% | [3] -1.05% | [4] -9.2% | [5] 37.1% | [6] 13.6%

S=c1nc[nH]c2c1CNC2
inactive: [1] -8.2% | [2] 10.9% | [3] -5.4% | [4] 1.7% | [5] 5.25% | [6] -6.15%

CC1(C)C(=NNC(=S)NN)C(C)(C)C1=NNC(=S)NN
inactive: [1] 40.5% | [2] 36% | [3] 42.4% | [4] 18.9% | [5] 46.5% | [6] 38.7%

Cc1ccc(S(=O)(=O)OCCOCCOc2ccc(C(C)(C)CC(C)(C)C)cc2)cc1
inactive: [1] 49.7% | [2] 1.05% | [3] 34% | [4] 4.3% | [5] 3.8% | [6] 27%

O=c1cc(O)nc(CO)[nH]1
inactive: [1] -4.15% | [2] -5.75% | [3] -41.9% | [4] -14.7% | [5] 3.9% | [6] 2.6%

Cc1cc(=O)c2cccc(-c3ccccc3)c2[nH]1
inactive: [1] 19.5% | [2] 1.25% | [3] 1.15% | [4] -30.9% | [5] -12.9% | [6] 22.2%

CCCc1cc2c(cc1CSc1ccccc1C(=O)O)OCO2
inactive: [1] -13.6% | [2] -8.75% | [3] -1.9% | [4] -84.7% | [5] -7.6% | [6] -12.4%

COC1N(C2C=CC(CO)O2)C(=O)NC(=O)C1(C)Br (stereo unspecified)
inactive: [1] -4.8% | [2] -18.1% | [3] 2.8% | [4] 2.75% | [5] -17.8% | [6] 15.8%

CCc1nc(N)nc(N)c1-c1ccc(Cl)c(S(=O)(=O)O)c1
inactive: [1] -27.1% | [2] -26.1% | [3] -9.8% | [4] -13.4% | [5] -15.1% | [6] 1.85%

CC(=O)OCC1CCCCO1 (stereo unspecified)
inactive: [1] 2.6% | [2] -1.65% | [3] -6.1% | [4] -0.2% | [5] -0.2% | [6] -4.7%

COC(OC)C1(c2ccccc2)NC(=O)N(Cc2ccccc2)C1=O (stereo unspecified)
inactive: [1] 3.1% | [2] -10% | [3] -1.3% | [4] -49.5% | [5] 2.85% | [6] -9.65%

CCCCCCCCCCCCCCCCC(CCCCCCCCCCCCCCCC)c1ccccc1
inactive: [1] 35.2% | [2] -0.65% | [3] 13.4% | [4] -18.1% | [5] 4.05% | [6] 18.6%

CCN(CC)CCOc1ccc(OC)cc1
inactive: [1] -8.7% | [2] -0.6% | [3] -9.55% | [4] -35.2% | [5] -5.2% | [6] -0.8%

Cc1nc(N)c2c(n1)C(Cc1ccccc1)N(C(=O)c1ccccc1)C2 (stereo unspecified)
inactive: [1] -5.6% | [2] -4.3% | [3] -24.1% | [4] -24.4% | [5] 6.55% | [6] -17.4%

CC12CCC3C(CCC4CC(O)(C(=O)O)CC43C)C1CCC2O (stereo unspecified)
inactive: [1] -16.9% | [2] -3.05% | [3] -19.9% | [4] 5.15% | [5] -7.55% | [6] -19.3%

CC(COc1cc(Cl)c(Cl)cc1Cl)OC(=O)COc1ccc(Cl)cc1Cl (stereo unspecified)
inactive: [1] 8.75% | [2] 8.85% | [3] 7.7% | [4] 28.5% | [5] 2.9% | [6] 7%

NC1c2ccccc2CCc2ccccc21
inactive: [1] 13.6% | [2] -13.7% | [3] 17.6% | [4] 3.55% | [5] 6.8% | [6] 6.8%

Cn1nc(NC(=O)c2cc(N)nn2C)cc1C(=O)Nc1ccc2cc(S(=O)(=O)O)cc(S(=O)(=O)O)c2c1
inactive: [1] -14.1% | [2] -16.7% | [3] -10.3% | [4] 7.65% | [5] 13.7% | [6] -3%

CCOc1ccc(C=O)cc1OCC
inactive: [1] 0.15% | [2] -25.4% | [3] -9.3% | [4] -15.8% | [5] -2.7% | [6] -10.3%

Brc1ccc2nc(-c3ccccc3)c3ccccc3c2c1
inactive: [1] -13.7% | [2] -0.45% | [3] -2.35% | [4] -25.4% | [5] 14.8% | [6] -2.65%

Cn1cncc1CC1COC(=O)C1C(O)c1ccccc1 (stereo unspecified)
inactive: [1] 11% | [2] 8.45% | [3] -14.2% | [4] -1.5% | [5] -26.9% | [6] -53.9%

NC(=O)CCn1ccc2ccccc21
inactive: [1] 0.5% | [2] -5.8% | [3] 0% | [4] -1.25% | [5] 5% | [6] -0.85%

Cc1ccc(S(=O)(=O)N/N=C2/C(=O)NC(=O)C(=O)C2c2nc3ccccc3s2)cc1 (stereo unspecified)
inactive: [1] 12.4% | [2] -2.6% | [3] 13.6% | [4] -19.1% | [5] 8.45% | [6] 12.4%

CCCOC(=O)/C=C/c1ccc(OC)cc1
inactive: [1] -10.7% | [2] -18.9% | [3] -16.1% | [4] -12.2% | [5] -14.4% | [6] -27.4%

O=c1[nH]c(-c2ccccc2N=NN2CCCCC2)nc2ccccc12
inactive: [1] -4.05% | [2] -2.35% | [3] -2.6% | [4] -11.8% | [5] -4.45% | [6] 1.8%

COc1ccccc1-n1on1-c1ccccc1OC
inactive: [1] 4.3% | [2] 18.1% | [3] -3.4% | [4] -30.9% | [5] 9.75% | [6] 20.1%

CCOC(=O)C(=O)C1C(=O)Nc2ccccc21 (stereo unspecified)
inactive: [1] -12.4% | [2] -4.9% | [3] -6.35% | [4] -2.5% | [5] -18.4% | [6] -12.6%

N#CC(CCc1ccccc1[N+](=O)[O-])(CCc1ccccc1[N+](=O)[O-])C(N)=O
inactive: [1] 19.3% | [2] 5.55% | [3] 24.4% | [4] -18.4% | [5] 16.6% | [6] 39.1%

C1CCC2C3CCC(O3)C2C1 (stereo unspecified)
inactive: [1] -4.2% | [2] 1.05% | [3] 5.4% | [4] -33.7% | [5] -39.1% | [6] 2.35%

Cc1cc(N)ccc1N=Nc1ccc(Sc2ccc(N=Nc3c(S(=O)(=O)O)cc4cc(S(=O)(=O)O)c(N=Nc5ccc([N+](=O)[O-])cc5)c(N)c4c3O)cc2)cc1
inactive: [1] -77% | [2] -27.9% | [3] -32.4% | [4] -95.8% | [5] -65.8% | [6] -27.9%

COC(=O)c1ccccc1C(=O)c1ccccc1
inactive: [1] -2.5% | [2] 9.2% | [3] 3.8% | [4] -4.75% | [5] -5.95% | [6] 8.4%

COc1cc(C(=O)C/C(CCC(=O)Nc2ccc(Cl)cc2Cl)=N/Nc2nnc(C)n2N)ccc1O
inactive: [1] -19.6% | [2] -4.2% | [3] -25.6% | [4] 13.4% | [5] 7.1% | [6] -5.05%

O=C(Nc1ccccc1SC(=O)OCc1ccccc1)OCc1ccccc1
inactive: [1] 30.2% | [2] 4.8% | [3] 11.6% | [4] 38.6% | [5] 1.95% | [6] 1.3%

c1ccc2c(c1)CC1C3c4ccccc4C(c4ccccc43)C1C2 (stereo unspecified)
inactive: [1] -12.1% | [2] 3.1% | [3] -8.95% | [4] 8.35% | [5] -16.2% | [6] -25.1%

O=c1c(-c2ccc(O)cc2)coc2cc(OC3OC(CO)C(O)C(O)C3O)cc(O)c12 (stereo unspecified)
inactive: [1] -35.5% | [2] -26.8% | [3] -40.8% | [4] -10.7% | [5] -60.2% | [6] -83.3%

O=C(CNC(=O)c1ccccc1)NC(CSCc1ccccc1)C(=O)O (stereo unspecified) (Bz-Gly-[ξC](Bn)-OH)
inactive: [1] -12.4% | [2] 5.55% | [3] -28.8% | [4] -19.1% | [5] -34.2% | [6] -1.3%

O=C(O)/C=C/c1ccc(Oc2ccccc2C(=O)O)o1
inactive: [1] -3.45% | [2] -7.15% | [3] 5.05% | [4] 2.3% | [5] -1.2% | [6] -2.25%

COc1cc(/C=C(\C#N)c2ccccc2)cc(OC)c1
inactive: [1] 43.8% | [2] -13.5% | [3] -9.6% | [4] -9.8% | [5] 17.4% | [6] -28.9%

COc1ccc(N=Nc2c(C)nc(N)nc2C)cc1
inactive: [1] 2.1% | [2] 18% | [3] 8.05% | [4] -26.8% | [5] -14.3% | [6] 12.6%

N#CCCCOc1ccccc1
inactive: [1] -14.2% | [2] -13.6% | [3] 16.4% | [4] -6.7% | [5] -2.05% | [6] 5.4%

CCOC(=O)c1cc(N)c(C(=O)OCC)cc1N
inactive: [1] 4.15% | [2] -16.5% | [3] -1.3% | [4] 3.6% | [5] 8.65% | [6] 10.3%
